We go through 13 compounds from PubChem BioAssay (NCI).

Each structure is given as a SMILES string. This is part of a sample that, as a whole, favours compounds with a hit. Of some 83,000 tested, about 20% had one in any assay.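 Plates (96-well) were seeded with cells, treated with compound at one concentration, and incubated for 48 hours before percent growth was determined.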 Values without a mark were called inactive. Active and inactive are the calls of the source. How the source made its calls: active means growth percent below 10; inactive means the rest.

Assay in all cases: NCI-60 one-dose screen, 48 h (100 = growth as untreated, 0 = no growth, -100 = all killed)
What all share (conditions): 10 µM unless noted

Assay [1] deals with NCI-H226 lung.
For assay [2], the system named is NCI-H322M lung.
The subject of assay [3] is HOP-62 NSCLC.
Assay [4] relates to NCI-H460 lung.
The subject of assay [5] is HOP-92 NSCLC.
For assay [6], the system named is NCI-H522 lung.
Assay [7] has as its system A549/ATCC NSCLC.
The test system of assay [8] is 786-0 renal.
For assay [9], the system named is COLO 205 colon.
For assay [10], the system named is DU-145 prostate.
Assay [11] relates to K-562 leukemia.
In assay [12] the test system is MALME-3M melanoma.
Assay [13] relates to MDA-MB-231 breast.
Assay [14] concerns RXF 393 renal.
In assay [15] the test system is SF-268 CNS.
In assay [16] the test system is SF-295 CNS.
Assay [17] concerns SF-539 CNS.
The subject of assay [18] is UACC-257 melanoma.
The test system of assay [19] is M14 melanoma.

Take `O=C(/C=C/c1cc(Cl)ccc1Cl)Nc1ncc(Cc2ccc(Cl)cc2)s1`: the growth in assay [1] was 26.1%; in assay [2] it was 33.5%; in assay [3] it was 1.25% (active); in [4], 0.165% (active); in assay [5], -10.6% (active); in [6] it was -33.7% (active). Also, the growth is 12.3% in assay [7]; 0.237% (active) in assay [8]; -45.2% (active) in assay [9]; 14.8% in [10]; 9.62% (active) in assay [11]; 49% in assay [12]. The growth in assay [13] is 6.75% (active); in assay [14], 33.7%; in assay [15] it was 34.7%; in assay [16], -2.3% (active); in assay [17], -22.6% (active); in assay [18], 49.1%. Moreover, the growth in assay [19] was 5.98% (active).

On to `CC(=C(c1ccc(OCCN(C)C)cc1)c1ccc(OCCN(C)C)cc1)c1ccc(Cl)cc1`, for which the growth in assay [1] was -11.9% (active); in assay [2], -3.42% (active); in [3], -57.8% (active); in assay [4] it was -71.9% (active); in assay [5] it was -9.45% (active); in assay [6], -64.5% (active). In addition, the growth in [7] was -65% (active); in [8] it was -67.5% (active); in assay [9], -50% (active); in assay [10], -73.6% (active); in assay [11] it was -9.65% (active); in assay [12], -79.9% (active). Also, the growth in assay [13] was -75.4% (active); in assay [14], -86.6% (active); in assay [15] it was -47.7% (active); in assay [16] it was -78.1% (active); in assay [17], -83% (active); in [18], -69.6% (active). Further, in assay [19], the growth is -63.5% (active).

In the case of `O=C1[C@H]2Cc3c([nH]c4ccccc34)[C@H](c3ccc(Br)cc3)N2C(=O)CN1C1CCN(CC2CCCCC2)CC1`, the growth in assay [1] is 92.5%; in assay [2], 92.8%; in assay [3], 82.2%; in assay [4], 54.1%; in assay [5], 77.2%; in assay [6] it was 83.6%. Also, the growth is 79.4% in assay [7]; 83.4% in [8]; 81.3% in assay [9]; 79.4% in assay [10]; 6.13% (active) in assay [11]; 72.5% in [12]. In addition, the growth in assay [13] is 76.5%; in assay [14], 62.6%; in assay [15] it was 66.8%; in [16] it was 113%; in assay [17], 75.3%; in assay [18] it was 97.4%. Further, the growth in assay [19] is -17.4% (active).

For `C#CCOc1cccc(-c2nc(N)nc(Nc3ccccc3SSc3ccccc3Nc3nc(N)nc(-c4cccc(OCC#C)c4)n3)n2)c1`, the growth was 1.74% (active) in [1]; 80.9% in [2]; -63.2% (active) in assay [3]; -15.7% (active) in assay [4]; 87.6% in [5]; 79.8% in [6]. Moreover, the growth in assay [7] is -39.7% (active); in assay [8], 96.9%; in assay [9], 114%; in assay [10], 55.2%; in assay [11] it was 43.5%; in assay [12], 96.8%. Further, the growth in [13] is 48.1%; in assay [14] it was 81.8%; in assay [15], -11.5% (active); in assay [16], -69.8% (active); in [17], 59.2%; in [18] it was 108%. For the same compound, the growth in [19] was 66.6%.

With `CNC(=O)c1cc(N2CCc3cc(NC(=O)Nc4ccc(N5CCOCC5)c(C(F)(F)F)c4)ccc32)ccn1`, the growth in assay [1] was 35.2%; in assay [2], 56.2%; in assay [3], 12.1%; in assay [4] it was 9.77% (active); in assay [5] it was 14.1%; in [6], 45.8%. Further, the growth was 27.3% in assay [8]; 26.7% in assay [9]; 27.2% in [10]; 7.92% (active) in [11]; 25.8% in [12]; 47.6% in assay [13]. For the same compound, the growth in [14] was -6.79% (active); in assay [15] it was 47.8%; in assay [16], -21% (active); in [17], 24.1%; in assay [18] it was 59.1%; in assay [19], 17%.

Turning to `Cn1c(SCC(=O)c2ccco2)nc2ccccc2c1=O`, the growth is 79.5% in [1]; 91.8% in [2]; 99.7% in assay [3]; 101% in assay [4]; 90.6% in assay [5]; 101% in [6]. Further, the growth is 108% in [7]; 110% in assay [8]; 118% in [9]; 106% in [10]; 92% in assay [11]; 98.3% in [12]. Besides, the growth in assay [13] was 93.8%; in assay [14], 124%; in assay [15] it was 102%; in assay [16], 104%; in [17], 96.6%; in assay [18], 99.7%. Besides, the growth in assay [19] was 97.2%.

As for `NNc1nnc2nc(Nc3ccccc3)nc(Nc3ccc(S(N)(=O)=O)cc3)n12`, the growth was 105% in assay [1]; 102% in assay [2]; 111% in [3]; 101% in assay [4]; 119% in [5]; 101% in assay [6]. In addition, the growth in [7] is 105%; in assay [8] it was 110%; in assay [9], 105%; in assay [10], 112%; in [11], 101%; in [12] it was 101%. The growth is 95.8% in assay [13]; 101% in assay [14]; 107% in [15]; 106% in [16]; 96.5% in [17]; 106% in assay [18]. In addition, the growth in assay [19] is 108%.

`N/C(=N\C(N)=N\c1nc2ccccc2s1)c1ccc(Cl)cc1`: the growth in [1] was 77.8%; in assay [2], 88.3%; in [3], 1.11% (active); in [4], 52.5%; in [5], 84.6%; in [6] it was 80.8%. The growth is 20.9% in [7]; 102% in assay [8]; 104% in assay [9]; 85.4% in assay [10]; 86.9% in [11]; 90.3% in assay [12]. Also, the growth is 79.5% in assay [13]; 92.6% in [14]; 93% in assay [15]; 44.5% in assay [16]; 95.4% in [17]; 105% in assay [18]. Further, in assay [19], the growth is 87.6%.

Consider `Cc1ccc2c(n1)C(=O)C(Cl)=C(Nc1ccc(C)c(C)c1)C2=O`, for which the growth in assay [1] is 36%; in assay [2], 60.9%; in [3], 60.2%; in assay [4] it was 46.4%; in assay [5], 105%; in assay [6], 58.9%. For the same compound, the growth is 24.5% in assay [7]; 104% in assay [8]; 105% in [9]; 6.17% (active) in [10]; 4.14% (active) in [11]; 85.4% in [12]. The growth was 49.3% in assay [13]; 85.7% in [14]; 79.1% in assay [15]; 44.7% in assay [16]; 59.9% in [17]; 16% in assay [18]. In addition, the growth in [19] is 42.5%.

Regarding `CC[C@]12C=CCN3CC[C@]4(C(=C(C(=O)OC)C1)Nc1cc5c(cc14)[C@@H]1[C@H](O5)[C@@H](O)[C@@]4(CC)CC(C(=O)OC)=C5Nc6cc(O)ccc6[C@@]56CCN1C46)C32` (some centres undefined), the growth was -1.32% (active) in assay [1]; 0.163% (active) in [2]; 16.6% in [3]; 10.3% in assay [4]; 35.5% in assay [5]; -22.8% (active) in [6]. Moreover, the growth in assay [7] is 20.2%; in assay [8], 6.94% (active); in assay [9], -48% (active); in [10], 22%; in assay [11] it was 3.36% (active); in assay [12] it was 19.3%. The growth was 21% in [13]; -40.2% (active) in assay [14]; 6.98% (active) in [15]; 8.14% (active) in [16]; 4.2% (active) in assay [17]; 21.8% in assay [18]. In addition, in assay [19], the growth is 15.7%.

Consider `Cc1ccc2c(n1)C(=O)C(Cl)=C(Nc1ccc(C(=O)OC(C)(C)C)cc1)C2=O`, for which the growth in assay [1] was 85.8% [9.25 µM]; in assay [2], 101% [9.25 µM]; in assay [4] it was 102% [9.25 µM]; in assay [5], -54.9% [9.25 µM] (active); in assay [6] it was -14.1% [9.25 µM] (active); in [7], 99.9% [9.25 µM]. In addition, the growth is -56.4% [9.25 µM] (active) in assay [8]; 97.9% [9.25 µM] in assay [10]; 0.658% [9.25 µM] (active) in [11]; 24% [9.25 µM] in assay [12]; 53.9% [9.25 µM] in [13]; -19.3% [9.25 µM] (active) in [14]. Further, the growth in assay [15] was 87.6% [9.25 µM]; in assay [16] it was 104% [9.25 µM]; in [17] it was 100% [9.25 µM]; in assay [18], 29.5% [9.25 µM]; in assay [19], 61.3% [9.25 µM].

As for `Cc1ccc(N2CCN(C3=C(Cl)C(=O)c4ncccc4C3=O)CC2)cc1`, the growth in [1] is 93.2%; in assay [2] it was 97.4%; in assay [3] it was 73.1%; in assay [4], 44.8%; in [5] it was 84.4%; in [6], 45.2%. Besides, the growth in assay [7] is 91.3%; in assay [8], 99.5%; in assay [9] it was 75.3%; in assay [10], 51.7%; in [11], 6.28% (active); in assay [12], 52.8%. The growth was 24.5% in assay [13]; 12.5% in [14]; 80.2% in assay [15]; 97.5% in assay [16]; 86.6% in assay [17]; 29.6% in assay [18]. Moreover, in [19], the growth was 70.3%.

With `CNc1sc(S(=O)(=O)NC)nc1S(=O)(=O)c1ccc(C)cc1`, the growth in assay [1] was 92.5%; in [2], 96.4%; in assay [3], 99.4%; in assay [4], 109%; in [5], 84.9%; in assay [6], 94.5%. Also, the growth is 98.8% in assay [7]; 99.4% in assay [8]; 112% in [9]; 107% in [10]; 97.5% in assay [11]; 110% in assay [12]. The growth in assay [13] is 101%; in [14], 108%; in [15], 103%; in [16] it was 93.6%; in [17], 98.6%; in assay [18], 100%. Besides, the growth in [19] was 101%.
